Compound activity as filed in PubChem.
FLuc counter: qHTS profiling assay for firefly luciferase inhibitor/activator using purifed enzyme and Km concentrations of substrates (counterscreen for miR-21 project) | purified FLuc, Km substrates, luminescence inhibition | Potency, µM (titrated, usually from 57.5 µM), for the others: at the top dose activity change, negative = inhibition, hits mostly inhibitors | 6.9% of 360,000 active | AID 588342, 2011;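 also: plate controls were vehicle for no effect and reference inhibitor for full effect; nearly all actives have a fitted effect of over 55% in size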
Target sequence (P08659 whole entry, looked up): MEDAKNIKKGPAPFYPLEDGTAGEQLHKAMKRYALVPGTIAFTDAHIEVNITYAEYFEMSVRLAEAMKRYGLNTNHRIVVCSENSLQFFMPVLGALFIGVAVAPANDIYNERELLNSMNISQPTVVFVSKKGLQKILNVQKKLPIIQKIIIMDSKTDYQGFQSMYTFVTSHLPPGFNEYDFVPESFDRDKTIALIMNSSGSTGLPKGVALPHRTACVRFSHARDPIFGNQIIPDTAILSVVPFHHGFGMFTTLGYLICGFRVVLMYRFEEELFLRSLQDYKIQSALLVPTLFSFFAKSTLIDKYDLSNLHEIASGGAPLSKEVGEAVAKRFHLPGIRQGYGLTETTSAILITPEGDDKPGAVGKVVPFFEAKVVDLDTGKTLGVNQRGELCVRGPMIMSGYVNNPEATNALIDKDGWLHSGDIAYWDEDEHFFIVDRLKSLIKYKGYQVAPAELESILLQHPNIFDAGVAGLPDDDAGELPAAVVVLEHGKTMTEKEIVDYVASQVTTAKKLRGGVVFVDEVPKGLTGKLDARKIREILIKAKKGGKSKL
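Purified P. pyralis luciferase (10nM final) with 10uM D-luciferin and 10uM ATP (Km levels) in 50mM Tris acetate pH 7.5, 10mM Mg acetate, 0.01% Tween-20, 0.05% BSA; qHTS 6-point titration, ~60 µM downward; luminescence read.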
ELG1 genotox: qHTS screen for small molecules that induce genotoxicity in human embryonic kidney (HEK293T) cells expressing luciferase-tagged ELG1. Potency, µM (highest dose often 46 µM), inactives show at the top dose activity change, positive = activation, usual class: activators. 1.3% of 330,000 active. HEK293T ELG1-luciferase reporter, luminescence, 16 h; also: % of control where 0% means no effect; nearly all actives have a fitted effect of over 60% in size
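Genotoxicity was scored as increased ELG1-luciferase reporter signal, measured by ONE-Glo luminescence (30 min, room temperature). Compound or vehicle exposure of the HEK293T reporter cells lasted 16 hr at 37°C.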
Rab9 prom act: qHTS Assay for Rab9 Promoter Activators; 2.8% of 320,000 active; AID 485297, 2010; Huh7 Rab9 promoter-luciferase reporter, luminescence, 24 h; Potency, µM (series often up to 9.22 µM), for inactives: top-dose activation, negative = inhibition, hits mostly activators; also: % of control where 0% means no effect; nearly all actives have a fitted effect of over 60% in size
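Cells were plated at 1500 per well in reduced-serum medium with 10% FBS and left 2 h. Compound in DMSO was then added for 24 h at 37 °C. Reporter signal was read by luminescence after 10 min with luciferase detection reagent.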
ELG1 DNA repair: qHTS screen for small molecules that inhibit ELG1-dependent DNA repair in human embryonic kidney (HEK293T) cells expressing luciferase-tagged ELG1; AID 504467, 2011; 2.3% of 330,000 active; HEK293T ELG1-luciferase reporter, luminescence, 16 h; DNA damage induced by 5-fluorouridine; Potency, µM (highest dose often 46.1 µM), for the others: at the top dose activity change, negative = inhibition, most hits filed as inhibitors; also: % is scaled to controls: 0 for no effect and ±100 for the full control effect; nearly all actives have a fitted effect of over 55% in size
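DMSO vehicle served as the neutral condition. Each well held 2,000 cells given 5-fluorouridine plus compound; after 16 hr at 37 °C/5% CO2, ONE-Glo was added and luciferase measured 30 min later.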
SMN2 splice enh: qHTS Assay for Enhancers of SMN2 Splice Variant Expression; HEK293 SMN2-luciferase splicing reporter, luminescence, 30-36 h; Potency, µM (doses to about 46.1 µM), for inactives: at the top dose activity change, positive = activation, usual class: activators; 2.8% of 210,000 active; also: % of control where 0% means no effect; nearly all actives have a fitted effect of over 55% in size
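qHTS luciferase splicing reporter: luminescence rises when SMN2 exon 7 is included in transfected HEK293 cells. Compound exposure lasted 30-36 h at 37C, with 4.5 mM final sodium butyrate as control, followed by a ONE-Glo read.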
NPC1 prom act: qHTS Assay for NPC1 Promoter Activators; Huh7 NPC1 promoter luciferase reporter, 24 h; Potency, µM (series often up to 9.22 µM), without a hit: at the highest dose activation, usual class: activators; 2.4% of 320,000 active; AID 485313, 2010; also: % of control where 0% means no effect; nearly all actives have a fitted effect of over 60% in size
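NPC1 promoter–luciferase Huh7 cells; 24 h compound; luminescence.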
ELG1 FLuc counter: qHTS screen for small molecules that inhibit ELG1-dependent DNA repair: Hit Confirmation in Cell-Based Luciferin Assay; shares compounds with ELG1 DNA repair; cell-free firefly luciferase luminescence counter-screen, ViewLux; Potency, µM (titrated, usually from 46.1 µM), inactives show at the top dose activity change, negative = inhibition, actives largely listed as inhibitors; 3% of 350 active; AID 624247, 2012; also: % is scaled to controls: 0 for no effect and ±100 for the full control effect
ELG1-Luc inh: HTS assay for small molecules that inhibit ELG1-dependent DNA repair in human embryonic kidney (HEK293T) cells expressing luciferase-tagged ELG1: Hit Confirmation; Potency, µM (top dose mostly 46.1 µM), for inactives: top-dose activity change, negative = inhibition, most hits filed as inhibitors; 68% of 670 active; HEK293T ELG1-luciferase levels, luminescence; cells co-treated with 5-fluorouridine; shares compounds with ELG1 DNA repair; AID 624248, 2012; also: % is scaled to controls: 0 for no effect and ±100 for the full control effect; nearly all actives have a fitted effect of over 55% in size
ELG1-Luc MMS: inhibits ELG1-dependent repair under MMS stimulation in HEK293T cells | shares compounds with ELG1 DNA repair | HEK293T luciferase-tagged ELG1 level, MMS stimulated | Potency, µM (top dose mostly 46.1 µM), without a hit: at the top dose activity change, negative = inhibition, actives largely listed as inhibitors | 53% of 670 active | AID 624249; also: % is scaled to controls: 0 for no effect and ±100 for the full control effect; nearly all actives have a fitted effect of over 60% in size
ELG1 5-FU: qHTS screen for small molecules that inhibit ELG1-dependent DNA repair: Hit Confirmation with 5FU Viability; cell viability with 5-FU, ELG1-dependent repair; AID 624250, 2012; Potency, µM (top dose mostly 46.1 µM), for inactives: top-dose activity change, negative = viability loss, actives largely listed as cytotoxic; shares compounds with ELG1 DNA repair; 670 tested, under 10 active;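 also: ELG1-luc HEK293T cells cotreated with 5-fluorouridine at 10 µM final; viability measured 16 h after compound addition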
ELG1 MMS cell: qHTS screen for small molecules that inhibit ELG1-dependent DNA repair: Hit Confirmation with MMS Viability; shares compounds with ELG1 DNA repair; Cell viability with MMS, ELG1-dependent DNA repair; Potency, µM (doses to about 46.1 µM), without a hit: at the highest dose activity change, negative = viability loss, most hits filed as cytotoxic; 33% of 670 active; AID 624251, 2012;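 also: ELG1-luc HEK293T cells co-treated with 10 µM MMS; viability read 16 h after compound addition; % is scaled to controls: 0 for no effect and ±100 for the full control effect; nearly all actives have a fitted effect of over 60% in size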
Cell viab unstim: qHTS screen for small molecules that inhibit ELG1-dependent DNA repair: Hit Confirmation with Unstimulated Viability Assay; shares compounds with ELG1 DNA repair; cell viability counter-screen, unstimulated, luminescence; Potency, µM (top dose mostly 45.9 µM), inactives show at the highest dose activity change, negative = loss of viability, most hits filed as cytotoxic; 8% of 900 active; AID 624252, 2012;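 also: compound exposure lasted 16 hours before reading; % is scaled to controls: 0 for no effect and ±100 for the full control effect; nearly all actives have a fitted effect of over 55% in size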
FLuc enzyme: qHTS screen for small molecules that inhibit ELG1-dependent DNA repair: Hit Confirmation in Biochemical Luciferin Assay. shares compounds with ELG1 DNA repair. purified firefly luciferase, luminescence counter-screen. Potency, µM (doses to about 57.5 µM), for inactives: top-dose activity, negative = inhibition, actives largely listed as inhibitors. 10% of 350 active; also: % is scaled to controls: 0 for no effect and ±100 for the full control effect
The depositor's hits bear a star; ? = inconclusive; · = no result given; [ ] = dose if it differs, or a comment. Only some compounds are listed: those with a hit (about 9.2% of all), similar ones and a draw of the others. Calls follow the shape of the dose curve; as a rule, active = well fitted curve in the direction sought with a large enough effect; inconclusive = small, poorly fitted or top-dose-only effect, or another doubt; inactive = no such curve, though single readings can be large; an effect the other way counts as inactive or inconclusive. Potency is read from the fitted curve at half-maximal effect.

SMILES	FLuc counter	ELG1 genotox	Rab9 prom act	ELG1 DNA repair	SMN2 splice enh	NPC1 prom act	ELG1-Luc inh	ELG1-Luc MMS	ELG1 5-FU	ELG1 MMS cell	Cell viab unstim	others
CCOC(=O)c1c(C)[nH]c(C(=O)N2CCc3cc(OC)c(OC)cc3C2)c1C	-5%	-1%	-13%	1.5µM*	·	-2%	3.5µM*	?	?	-16%	-18%
CC1(C)OC(=O)N(c2ccccc2)C12C=Cc1c(ccc3ccccc13)O2 (configuration not stated)	3%	-6%	-7%	-18%	-30%	1%	·	·	·	·	·
COc1ccc([N+](=O)[O-])cc1NC(=O)CC1SC(=Nc2cccc(C)c2C)N(/N=C/c2cccc(OC)c2OC)C1=O (configuration not stated)	-1%	-2%	-3%	-15%	2%	-6%	·	·	·	·	·
CCC(C(=O)Nc1ccc2[nH]ncc2c1)c1ccccc1 (configuration not stated)	4%	-5%	0%	-29%	·	10%	·	·	·	·	·
Cc1ccc(C(C(=O)NCc2ccccc2)N(Cc2cccs2)C(=O)c2ccc3c(c2)OCCO3)cc1 (configuration not stated)	2%	-8%	0%	2.9µM*	-30%	1%	7.9µM*	7.9µM*	-10%	?	?	ELG1 FLuc counter=-4%;FLuc enzyme=-3%
O=C(Cc1cccs1)N/N=C/c1ccccn1	-13%	2%	17%	?	·	0%	·	·	·	·	·
COc1ccc(/C=N/Nc2nc(NCc3ccco3)nc(Nc3ccc(OC)cc3)n2)cc1	?	-6%	-7%	?	-11%	-2%	·	·	·	·	·
COc1ccc2c(c1)c(CC(=O)Nc1cccc(S(N)(=O)=O)c1)c(C)n2C(=O)c1ccc(Cl)cc1	0%	-17%	0%	18µM*	·	1%	14µM*	18µM*	?	?	?	ELG1 FLuc counter=-5%;FLuc enzyme=4%
CCSc1nnc(NC(=O)c2csc(C)c2)s1	-17%	?	2.2µM*	?	14µM*	2.8µM*	·	·	·	·	10%	ELG1 FLuc counter=59%;FLuc enzyme=?
O=C(CCN1C(=O)c2ccccc2C1=O)Nc1ccc(-c2nc3ccccc3o2)cc1	2%	1.5µM*	1.4µM*	?	8.9µM*	2.2µM*	·	·	·	·	?	ELG1 FLuc counter=152%;FLuc enzyme=?
CCOc1ccc(S(=O)(=O)Nc2ccc(-c3ccc(N4CCCC4)nn3)cc2)cc1	0%	·	·	·	·	·	·	·	·	·	·
COc1ccc(-c2nn(-c3ccccc3)cc2C(=O)NCC(c2cccs2)N2CCOCC2)cc1 (configuration not stated)	5%	-19%	2%	4.6µM*	·	0%	14µM*	-1%	?	9%	-14%
Cc1nn(-c2ccccc2)c(C)c1C(=O)OCC(=O)c1c(N)n(CC(C)C)c(=O)n(C)c1=O	1%	-20%	-25%	3.3µM*	-65%	-11%	4µM*	0.79µM*	?	1.3µM*	?
CC(=O)Nc1ccc(SCC(=O)c2cc(C)n(Cc3cccs3)c2C)cc1	17µM*	?	?	?	-53%	13%	·	·	·	·	?	ELG1 FLuc counter=?;FLuc enzyme=13µM*
COc1ccc(CNC(=O)CCSc2nc(-c3ccc4c(c3)OCO4)cc(C(F)(F)F)n2)cc1	-3%	7%	2%	3.3µM*	-7%	5%	7.9µM*	2%	?	-3%	0%
CC(C)(C)C(=O)Nc1cccc(-c2nnc(-c3cccc(NC(=O)C(C)(C)C)c3)o2)c1	-4%	-2%	3%	4.6µM*	-2%	3%	7.9µM*	?	15%	-1%	?
CCOC(=O)C(C)On1c(-c2ccccc2)nc2ccc([N+](=O)[O-])cc21 (configuration not stated)	-11%[2.3 µM]	3%	?	?	28%	?	·	·	·	·	·
CCOCCOC(=O)c1[nH]c2c(c1C)C(=O)CC(c1cc(OC)c(OC)c(OC)c1)C2 (configuration not stated)	3%	-6%	-19%	4.1µM*	·	-13%	10µM*	6.3µM*	-5%	?	?
COc1ccc(/C=C2\Oc3ccccc3C2=O)cc1	·	2.3µM*	·	?	·	·	·	·	·	·	-11%
COC(=O)Cn1c2[n+](c3ccccc31)CC(O)CS2 (configuration not stated)	4%	7%	-7%	?	13%	0%	23%	8%	-4%	-1%	-1%	ELG1 FLuc counter=8%;FLuc enzyme=2%
